Inconclusive results are not listed. A number with no mark means an inactive call. The call rests on the fitted dose curve.
The compounds below were run against Atrial natriuretic peptide receptor 1 (Homo sapiens) (UniProt P16066) (assay: Natriuretic polypeptide receptor (hNpr1) antagonism - Pilot screen (AID 1347049;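 further: agonist-evoked cGMP luminescence read 20 min after hNppA addition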)). Conditions: hNpr1 cells, antagonist mode cGMP read-out; series mostly up to 57.5 µM; activity change, negative = inhibition: at the top concentration.
Procedure, shortened: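 cGMP-sensor HEK293/hNpr1 cells, 1500/well, plated overnight at 37C. 2% GloSensor reagent, 2 h RT. Compound (23 nL pin transfer) 30 min RT, baseline luminescence pre-read. 0.1 nM hNppA, 20 min RT, post-read.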
On the % scale 0 is the no-effect control and ±100 the full control effect.

Atrial natriuretic peptide receptor 1 (Homo sapiens), sequence (P16066 whole entry, looked up): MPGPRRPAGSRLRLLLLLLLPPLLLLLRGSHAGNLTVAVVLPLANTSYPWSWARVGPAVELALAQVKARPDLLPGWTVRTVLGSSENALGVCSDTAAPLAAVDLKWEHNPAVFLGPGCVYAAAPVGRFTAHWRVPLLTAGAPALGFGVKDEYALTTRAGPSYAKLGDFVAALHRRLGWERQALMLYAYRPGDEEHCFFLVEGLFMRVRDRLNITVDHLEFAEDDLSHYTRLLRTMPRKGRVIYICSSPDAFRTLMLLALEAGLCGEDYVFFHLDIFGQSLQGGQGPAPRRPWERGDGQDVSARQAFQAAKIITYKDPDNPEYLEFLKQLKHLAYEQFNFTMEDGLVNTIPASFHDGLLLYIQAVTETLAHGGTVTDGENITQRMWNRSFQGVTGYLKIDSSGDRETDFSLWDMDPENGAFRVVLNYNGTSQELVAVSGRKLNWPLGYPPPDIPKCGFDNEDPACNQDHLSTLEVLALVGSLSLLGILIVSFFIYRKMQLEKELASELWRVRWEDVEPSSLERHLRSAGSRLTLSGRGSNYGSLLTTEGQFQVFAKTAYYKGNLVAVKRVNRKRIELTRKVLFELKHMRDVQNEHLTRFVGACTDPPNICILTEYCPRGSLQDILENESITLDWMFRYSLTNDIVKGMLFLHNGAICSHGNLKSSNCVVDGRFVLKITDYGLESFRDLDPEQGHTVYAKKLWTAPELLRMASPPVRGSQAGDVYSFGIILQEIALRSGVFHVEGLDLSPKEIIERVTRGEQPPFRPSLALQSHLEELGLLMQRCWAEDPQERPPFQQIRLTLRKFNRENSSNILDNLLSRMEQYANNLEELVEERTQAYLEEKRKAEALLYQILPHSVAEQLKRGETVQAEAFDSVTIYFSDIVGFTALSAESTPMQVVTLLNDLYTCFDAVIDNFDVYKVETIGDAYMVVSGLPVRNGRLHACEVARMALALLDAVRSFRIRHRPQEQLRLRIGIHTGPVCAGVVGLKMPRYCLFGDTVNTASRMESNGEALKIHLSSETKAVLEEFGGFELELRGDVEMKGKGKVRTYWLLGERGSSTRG

Row | SMILES | activity change, negative = inhibition [%]
1 | CN1CCc2ccccc2Cc2[nH]c3ccccc3c2CC1 | -3.36
2 | O=C(/C=C/c1ccc(O)c(O)c1)OCCc1ccccc1 | -2.48
3 | CC(C)NC[C@@H](O)c1ccc(O)c(O)c1 | 10.4
4 | CC(C)NC[C@H](O)COc1cccc2[nH]ccc12 | 1.06
5 | Oc1cc2c(cc1O)CN(C(=S)NCCc1ccc(Cl)cc1)CCC2 | -1.43
6 | Cn1cc(C2=C(c3ccc(Cl)cc3Cl)C(=O)NC2=O)c2ccccc21 | -15.2
7 | Cc1cc(NC2CCCCC2)nc(-n2nc(C)cc2C)n1 | 7.76
8 | O=C(O)CNC(=O)C(CS)Cc1ccccc1 (configuration not stated) | 5.34
9 | COc1cccc(C(=O)NCCN2CCN(c3ccc(Cl)cc3)CC2)c1 | -6.73
10 | OC[C@H]1O[C@@H](n2cnc3c(NC4CCCCC4)ncnc32)[C@H](O)[C@@H]1O | -1.68
11 | NC(=O)C(=O)O | 13.4
12 | O=C(Nc1ccccc1)c1cc([N+](=O)[O-])ccc1Cl | 16.2
13 | NCCCCCCCCCCN | -1.58
14 | COc1cccc(OC)c1OCCNCC1COc2ccccc2O1 (configuration not stated) | 8.6
15 | COC1=C(OC)C(=O)c2ccccc2C1=O | -7.27
16 | OCC1O[C@H](O)C(Cl)C(O)C1O (some centres not stated) | 5.97
17 | CCCN(CC1CC1)c1nc(C)nc(Nc2c(Cl)cc(Cl)cc2Cl)c1Cl | 1.98
18 | O=P(O)(O)C(Cl)(Cl)P(=O)(O)O | 20.7
19 | COc1cc(SC)ccc1C(=O)N1CCC(Cc2ccccc2)CC1 | -0.147

Row | SMILES | activity change, negative = inhibition [%]
20 | Clc1ccc(N2CCN(Cc3c[nH]c4ncccc34)CC2)cc1 | -28.6
21 | Fc1ccc(C(OCCCc2cnc[nH]2)c2ccc(F)cc2)cc1 | -2.55
22 | CC(C)(C=O)Cc1cc(C(C)(C)C)c(O)c(C(C)(C)C)c1 | 1.66
23 | CC1(C)CCC=[N+]1[O-] | 14
24 | Brc1c(Br)c(Br)c2n[nH]nc2c1Br | -13.6
25 | Nc1nc(Nc2ccccc2)nc2c1ncn2[C@@H]1O[C@H](CO)[C@@H](O)[C@H]1O | -2.34
26 | CCCCCCCCCCCCCCCC(=O)OC(CC(=O)O)C[N+](C)(C)C (configuration not stated) | 9.51
27 | NCCCS(=O)(=O)O | 4.46
28 | Cn1ncc(S(=O)(=O)Cc2ccccc2)c(Br)c1=O | -8.93
29 | O=C(CCCCCN1CCN(c2ccccc2-c2ccccc2)CC1)NC1CCCc2ccccc21 (configuration not stated) | -6.61
30 | O=c1[nH]c2cc([N+](=O)[O-])c([N+](=O)[O-])cc2[nH]c1=O | -7.88
31 | CCCCCCCC/C=C\CCCCCCCC(=O)NCCO | 0.781
32 | Nc1nc(SCc2ccc([N+](=O)[O-])cc2)c2ncn([C@@H]3O[C@H](CO)[C@@H](O)[C@H]3O)c2n1 | 4.57
33 | CC(=O)N[C@H](C(=O)O)C(C)(C)SN=O | 7.73
34 | O=C(O)CC1CCCc2ccccc2C1O (configuration not stated) | -1.22
35 | NC(N)=NC(=O)c1nc(Cl)c(N2CCCCCC2)nc1N | 0.159
36 | CC(C)NCC(O)COc1cccc2ccccc12 (configuration not stated) | 10.6
37 | Cc1cc(NC(=O)Nc2ccc3c(ccn3C)c2)sn1 | -4.82

— PubChem BioAssay (NCATS)
